The results in this text go back to PubChem BioAssay.

For some assays here: Potency and affinity values are given separately. Calls of active or inactive are those of the source. Unless noted, how the calls were made is not given here.

The nature of assay [1]: antimalarial activity against Dd2 strain (AID 2302;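 active means growth inhibition above 50% at the single 2 µM test dose, taken to imply half-maximal potency below 2 µM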;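 further: 0% = DMSO untreated growth and 100% = chloroquine plus artemisinin killed control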). Particulars: P. falciparum Dd2 in RBCs, LDH growth readout, 72 h; at 2 µM; stronger effect = higher value.
Assay [2] in a line: human hepatoma cell viability loss – ATP luminescence, cytotoxicity control for P. falciparum antimalarial project, primary screen (AID 2303;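 active means inhibition above 50%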;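 further: 0% = DMSO wells and 100% = digitonin-killed cells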). As to conditions: HepG2 viability, 24-48 h, at 10 µM, stronger effect = higher value.
The target in assay [3] is L-lactate dehydrogenase (Plasmodium falciparum (isolate CDC / Honduras)) (UniProt Q27743). In words: PfLDH activity inhibition – cell lysate, 3D7 strain, counter-screen for P. falciparum growth inhibition project (AID 2304).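 Further: 0% = vehicle and 100% = reference inhibitor.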 Particulars: P. falciparum 3D7 crude extract, LDH APAD/NBT absorbance; at 2 µM; stronger effect = higher value.
Assay [4] in a line: inhibition of 3D7 malaria parasite growth – strain 3D7 (AID 2306).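 Further: 0% = DMSO wells and 100% = chloroquine plus artemisinin control wells.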 As to conditions: P. falciparum 3D7 erythrocytic growth, LDH absorbance, 72 h; at 2 µM; stronger effect = higher value.
Assay [5] is described as follows: liver-stage malaria parasite load reduction – cell-based, known kinase inhibitor set, luminescence, hepatoma host viability (AID 624392).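 Further: infected cells incubated roughly two days before readout.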 Particulars: Plasmodium liver stage in hepatoma cells, luciferase luminescence, concentration not given here; liver cell % of control: measured here: host liver cell viability; parasite % of control: stronger effect = lower value.
A short description of assay [6]: altered dexamethasone sensitivity, NF-kB reporter, cell-based, luciferase, IL-1B stimulus (AID 624486).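 On percent of negative control (+Dex): 100% = mean signal of vehicle control wells on the plate.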 As to conditions: IL-1B + dexamethasone, luminescence; percent of negative control (+Dex): actives lie on both sides, concentration not given here; z-score: measured here: IL-1B alone, no Dex.
Assay [7] is described as follows: C. elegans survival during P. aeruginosa infection – whole organism (AID 651566).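 Further: tested at 14 µM; sign flipped so higher z means a lower ratio.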 As to conditions: C. elegans killed by P. aeruginosa, survival ratio.
The nature of assay [8]: pro-inflammatory signaling induction in mouse macrophages – cell-based, murine, luminescence (AID 652131). Particulars: murine macrophage pro-inflammatory reporter, stronger effect = higher value.
A short description of assay [9]: inducers of IRF3 signaling, differentiated THP-1 – cell-based, PMA-stimulated THP-1, luminescence (AID 1053176). As to conditions: PMA-differentiated THP-1, IRF3 reporter luminescence; stronger effect = higher value.
Assay [10] addresses Calcium-dependent protein kinase 1 (Plasmodium falciparum (isolate 3D7)) (UniProt P62344). In words: PfCDPK1 kinase inhibitors, biochemical, TCAMS library (AID 1159585; cut-off not given, nearly all actives have IC50 up to about 0.98 µM;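 further: inhibitors leave more ATP so luminescence rises with inhibition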). Particulars: recombinant PfCDPK1, Kinase-Glo ATP depletion luminescence. (In general: Kinase-Glo measures the ATP left after a reaction by luminescence.)
In assay [11] the target is Plasmodium falciparum protein kinase 6 (PK6, PF3D7_1337100) (UniProt Q8IDW1). Briefly: PfPK6 kinase inhibitors, biochemical, TCAMS library (AID 1159586). Particulars: recombinant PfPK6, Kinase-Glo ATP depletion luminescence.
Assay [12] has as its target Protein kinase 7 (PK7), Plasmodium falciparum 3D7 (PF3D7_0213400) (UniProt Q7YTF7). Briefly: inhibition of Plasmodium PK7 catalytic activity – biochemical, TCAMS antimalarial set, Kinase-Glo luminescence (AID 1159587). As to conditions: recombinant PfPK7, Kinase-Glo ATP depletion luminescence.
For assay [13], the target named is Calcium-dependent protein kinase 4 (Plasmodium falciparum (isolate 3D7)) (UniProt Q8IBS5). Briefly: PfCDPK4 kinase inhibitors, biochemical, TCAMS library (AID 1159588; cut-off not given, nearly all actives have IC50 up to about 0.91 µM). Particulars: recombinant PfCDPK4, Kinase-Glo ATP depletion luminescence.
A short description of assay [14]: MELAS cybrid and Rieske KO viability enhancers – cell-based, MELAS cybrids, Rieske KO mouse fibroblasts, CellTiter-Glo, primary screen (AID 1508586;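 active means mean z-score across replicates of 1.96 or higher in either the MELAS or the Rieske mutant cell line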;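 further: z relative to plate mean and SD of compound and empty wells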). Particulars: low glucose.
The target of assay [15] is Cellular tumor antigen p53 (Homo sapiens) (UniProt P04637). In words: GFP-p53 level modulators in HPV16+ cells – imaging, known kinase inhibitor set, EGFP/DsRed ratio (AID 1053116).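 Further: cells exposed to compounds for 24 h at 37 °C before reading.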 Particulars: GFP-p53 stability, stronger effect = higher value; EGFP object count: measured here: GFP-p53 positive objects count.
Cellular tumor antigen p53 (Homo sapiens), sequence (P04637 whole entry, looked up): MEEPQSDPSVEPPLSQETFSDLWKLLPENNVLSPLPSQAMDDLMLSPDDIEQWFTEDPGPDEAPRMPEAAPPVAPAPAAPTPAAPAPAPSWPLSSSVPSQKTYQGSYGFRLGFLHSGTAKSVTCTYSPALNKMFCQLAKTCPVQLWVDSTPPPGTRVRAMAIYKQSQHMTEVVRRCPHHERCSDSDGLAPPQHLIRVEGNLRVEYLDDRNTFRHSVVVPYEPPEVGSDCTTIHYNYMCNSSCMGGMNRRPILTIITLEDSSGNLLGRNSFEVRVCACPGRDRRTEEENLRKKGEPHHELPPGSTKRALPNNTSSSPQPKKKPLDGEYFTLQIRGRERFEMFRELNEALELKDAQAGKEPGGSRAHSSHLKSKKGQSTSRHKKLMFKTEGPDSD

Calcium-dependent protein kinase 4 (Plasmodium falciparum (isolate 3D7)), sequence (Q8IBS5 whole entry, looked up): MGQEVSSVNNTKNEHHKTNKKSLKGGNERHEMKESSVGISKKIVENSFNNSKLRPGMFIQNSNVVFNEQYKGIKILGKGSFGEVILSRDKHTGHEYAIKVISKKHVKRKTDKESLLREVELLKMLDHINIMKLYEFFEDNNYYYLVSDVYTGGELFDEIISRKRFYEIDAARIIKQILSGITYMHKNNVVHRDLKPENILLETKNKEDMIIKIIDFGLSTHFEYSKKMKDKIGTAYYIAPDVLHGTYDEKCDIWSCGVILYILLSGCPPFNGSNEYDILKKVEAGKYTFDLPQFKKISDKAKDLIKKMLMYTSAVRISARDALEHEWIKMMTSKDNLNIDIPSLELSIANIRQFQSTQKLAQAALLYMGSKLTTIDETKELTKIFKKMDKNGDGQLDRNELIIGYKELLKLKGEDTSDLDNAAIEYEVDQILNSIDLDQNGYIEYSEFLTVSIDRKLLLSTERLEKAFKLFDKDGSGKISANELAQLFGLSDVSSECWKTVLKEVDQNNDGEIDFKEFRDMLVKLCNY
Protein kinase 7 (PK7), Plasmodium falciparum 3D7 (PF3D7_0213400), sequence (Q7YTF7 1-343): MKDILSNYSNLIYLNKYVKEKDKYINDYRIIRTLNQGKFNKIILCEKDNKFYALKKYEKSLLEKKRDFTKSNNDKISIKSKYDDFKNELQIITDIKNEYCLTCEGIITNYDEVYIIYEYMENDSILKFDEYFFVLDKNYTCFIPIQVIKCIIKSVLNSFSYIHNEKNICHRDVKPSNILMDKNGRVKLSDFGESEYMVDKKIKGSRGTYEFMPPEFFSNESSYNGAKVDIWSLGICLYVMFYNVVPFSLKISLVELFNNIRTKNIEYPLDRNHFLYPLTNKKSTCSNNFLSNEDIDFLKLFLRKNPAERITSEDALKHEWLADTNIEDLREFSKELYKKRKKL
L-lactate dehydrogenase (Plasmodium falciparum (isolate CDC / Honduras)), sequence (Q27743 whole entry, looked up): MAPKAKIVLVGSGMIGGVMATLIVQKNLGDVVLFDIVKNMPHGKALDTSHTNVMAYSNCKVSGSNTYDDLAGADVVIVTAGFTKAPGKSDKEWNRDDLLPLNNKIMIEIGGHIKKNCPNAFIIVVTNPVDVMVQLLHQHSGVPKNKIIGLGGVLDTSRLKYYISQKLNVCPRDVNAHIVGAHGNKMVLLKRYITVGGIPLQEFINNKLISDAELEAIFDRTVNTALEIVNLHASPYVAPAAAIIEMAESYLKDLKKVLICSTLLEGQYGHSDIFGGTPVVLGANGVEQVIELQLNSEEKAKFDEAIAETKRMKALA
Plasmodium falciparum protein kinase 6 (PK6, PF3D7_1337100), sequence (Q8IDW1 1-305): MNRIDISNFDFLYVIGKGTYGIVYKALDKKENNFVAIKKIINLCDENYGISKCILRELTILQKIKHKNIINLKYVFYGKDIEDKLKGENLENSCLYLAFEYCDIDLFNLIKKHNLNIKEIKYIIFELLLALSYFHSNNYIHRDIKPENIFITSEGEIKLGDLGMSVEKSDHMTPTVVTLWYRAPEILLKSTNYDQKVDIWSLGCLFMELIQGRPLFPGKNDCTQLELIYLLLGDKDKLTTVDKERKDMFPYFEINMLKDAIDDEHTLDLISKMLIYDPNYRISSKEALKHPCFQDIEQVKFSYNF
Calcium-dependent protein kinase 1 (Plasmodium falciparum (isolate 3D7)), sequence (P62344 whole entry, looked up): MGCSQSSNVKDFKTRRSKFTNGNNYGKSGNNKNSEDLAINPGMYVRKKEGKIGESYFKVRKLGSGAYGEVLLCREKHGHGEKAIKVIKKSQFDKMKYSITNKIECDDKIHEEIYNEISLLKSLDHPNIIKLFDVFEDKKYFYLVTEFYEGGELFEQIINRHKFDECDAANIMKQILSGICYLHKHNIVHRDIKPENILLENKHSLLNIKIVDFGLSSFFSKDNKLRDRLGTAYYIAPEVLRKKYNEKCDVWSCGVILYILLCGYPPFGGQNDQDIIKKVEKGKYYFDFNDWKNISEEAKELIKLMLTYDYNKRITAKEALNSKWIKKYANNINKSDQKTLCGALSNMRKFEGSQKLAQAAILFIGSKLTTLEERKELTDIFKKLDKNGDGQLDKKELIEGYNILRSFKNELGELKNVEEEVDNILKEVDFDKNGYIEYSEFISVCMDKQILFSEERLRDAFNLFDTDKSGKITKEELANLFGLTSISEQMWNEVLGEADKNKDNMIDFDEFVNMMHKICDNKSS

On to `CS(=O)(=O)CCNCc1ccc(-c2ccc3ncnc(Nc4ccc(OCc5ccccc5)c(Cl)c4)c3c2)o1`, for which the growth inhibition was 76% (active) in assay [1] and 101% (active) in assay [4]. For the same compound, the inhibition was 4% (inactive) in assay [2] and -7% (inactive) in assay [3]. Besides, the liver cell % of control in assay [5] was determined as 113%. Further, the parasite % of control in [5] was 73.2% (inactive). For the same compound, the percent of negative control (+Dex) in assay [6] is 73.5% (inactive). Further, the z-score in [6] was -1.31; in assay [7], -0.785 (inactive); in assay [8], 2.12 (inactive); in assay [14] (MELAS cybrid survival, CellTiter-Glo 48 h, stronger effect = higher value), -0.588 (inactive); in [14] (Rieske KO mouse fibroblast survival, CellTiter-Glo 72 h), -0.304. In assay [9], the fraction signal was -0.0085 (inactive). The result in assay [10], in [11], in [12] and in assay [13] was inactive.
As to `Cn1cc(C2=C(c3cccc(Cl)c3)C(=O)NC2=O)c2ccccc21`, in assay [5], the liver cell % of control was found to be 109% and the parasite % of control is 69.6% (inactive). Further, in assay [6], the percent of negative control (+Dex) is 106% (inactive) and the z-score was 0.59. Besides, in assay [15], the EGFP object count was 5 and the EGFP/DsRed ratio was 0.137 (inactive). In assay [9], the fraction signal was 0.0035 (inactive).
For `CC(=O)NC(Cc1ccc(OP(=O)(O)O)cc1)C(=O)NC1CCC(=O)N2CCCC(C(=O)NCc3ccccc3)N2C1=O` (stereo not given), in assay [5], the liver cell % of control was 105% and the parasite % of control is 55% (inactive). Besides, in [6], the percent of negative control (+Dex) was 102% (inactive) and the z-score was determined as 0.685. Also, in assay [15], the EGFP object count is 1.5 and the EGFP/DsRed ratio was 0.0487 (inactive). Moreover, the fraction signal in [9] was -0.0115 (inactive).
Consider `Cn1cc(C2=C(c3ccccc3C(F)(F)F)C(=O)NC2=O)c2ccccc21`, for which, in assay [5], the liver cell % of control amounted to 149% and the parasite % of control was 31% (inactive). In addition, in assay [6], the percent of negative control (+Dex) is 114% (inactive) and the z-score came to 0.1. Besides, in assay [15], the EGFP object count is 32.5 and the EGFP/DsRed ratio is 0.646 (inactive). Further, in assay [9], the fraction signal is 0.01 (inactive).
As to `Cn1cc(C2=C(NN3CCOCC3)C(=O)NC2=O)c2ccccc21`, in assay [5], the liver cell % of control is 102% and the parasite % of control was 52.1% (inactive). In [6], the percent of negative control (+Dex) is 101% (inactive) and the z-score was found to be 0.61. Moreover, in assay [15], the EGFP object count amounted to 7 and the EGFP/DsRed ratio was 0.147 (inactive). The fraction signal in assay [9] is -0.016 (inactive).
Regarding `Nc1c(C(=O)c2cccc(-c3ccc[n+]([O-])c3)c2)cnn1-c1ccc(F)cc1F`, in [5], the liver cell % of control amounted to 105% and the parasite % of control was 45.9% (inactive). In [6], the percent of negative control (+Dex) was 101% (inactive) and the z-score came out at 0.065. Moreover, in assay [15], the EGFP object count was determined as 3.5 and the EGFP/DsRed ratio was 0.063 (inactive). Also, the fraction signal in assay [9] is -0.0155 (inactive).
Turning to `Cn1cc(C2=C(c3cn(CCN)c4ccccc34)C(=O)NC2=O)c2ccccc21`, in assay [5], the liver cell % of control amounted to 89.8% and the parasite % of control is 29.9% (inactive). For the same compound, in assay [6], the percent of negative control (+Dex) is 99% (inactive) and the z-score worked out at 0.435. For the same compound, in assay [15], the EGFP object count turned out to be 14.5 and the EGFP/DsRed ratio was 0.0574 (inactive). In addition, the fraction signal in assay [9] was 0.0015 (inactive).
For `Nc1[nH]nc2nc(-c3cccs3)cc(C(F)(F)F)c12`, in assay [5], the liver cell % of control was 104% and the parasite % of control was 41.7% (inactive). Further, in assay [6], the percent of negative control (+Dex) was 73% (active) and the z-score was -2.23. Besides, in [15], the EGFP object count worked out at 4 and the EGFP/DsRed ratio was 0.138 (inactive). For the same compound, the fraction signal in assay [9] is -0.0165 (inactive).
Consider `COc1ccccc1CCN=C1NC(=O)C(=Cc2ccc3ncccc3c2)S1`, for which, in assay [5], the liver cell % of control is 109% and the parasite % of control was 68.7% (inactive). For the same compound, in assay [6], the percent of negative control (+Dex) was 90.5% (inactive) and the z-score is -0.58. Moreover, in assay [15], the EGFP object count amounted to 5 and the EGFP/DsRed ratio was 0.0846 (inactive). Moreover, in assay [9], the fraction signal was 0.39 (active).
In the case of `CC(=O)NC(Cc1ccc(OP(=O)(O)O)cc1)C(=O)NC1CCC(=O)N2CCCC(C(=O)NCc3ccc(Cl)cc3)N2C1=O` (stereo not given), in assay [5], the liver cell % of control stood at 96.1% and the parasite % of control is 45.1% (inactive). In assay [6], the percent of negative control (+Dex) was 95.5% (inactive) and the z-score turned out to be 0.05. For the same compound, in [15], the EGFP object count was determined as 3.5 and the EGFP/DsRed ratio was 0.276 (inactive). Also, in assay [9], the fraction signal was -0.003 (inactive).

By inhibition is commonly meant the drop in the measured response relative to a control, in per cent.
